Most compounds without a hit are left out; they make up all but 13% or so of the library.
USP17 block: inhibitors of human USP17 deubiquitinase; A8MUK1; purified USP17, Ub-rhodamine cleavage fluorescence, 3 h; inhibition, % at 50 µM; actives 6.5% (n = 47,000); AID 1645855
USP8 block: blocks human USP8 ubiquitin-rhodamine cleavage | AID 1645853 | purified USP8, Ub-rhodamine cleavage fluorescence, 30 min | actives 4.2% (n = 47,000) | inhibition, % at 20 µM | P40818
USP30 inh: inhibitors of human USP30 deubiquitinase. Q70CQ3. purified USP30, Ub-rhodamine cleavage fluorescence. inhibition, % at 25 µM. actives 5.3% (n = 47,000)
Target sequence (Q70CQ3 whole entry, looked up): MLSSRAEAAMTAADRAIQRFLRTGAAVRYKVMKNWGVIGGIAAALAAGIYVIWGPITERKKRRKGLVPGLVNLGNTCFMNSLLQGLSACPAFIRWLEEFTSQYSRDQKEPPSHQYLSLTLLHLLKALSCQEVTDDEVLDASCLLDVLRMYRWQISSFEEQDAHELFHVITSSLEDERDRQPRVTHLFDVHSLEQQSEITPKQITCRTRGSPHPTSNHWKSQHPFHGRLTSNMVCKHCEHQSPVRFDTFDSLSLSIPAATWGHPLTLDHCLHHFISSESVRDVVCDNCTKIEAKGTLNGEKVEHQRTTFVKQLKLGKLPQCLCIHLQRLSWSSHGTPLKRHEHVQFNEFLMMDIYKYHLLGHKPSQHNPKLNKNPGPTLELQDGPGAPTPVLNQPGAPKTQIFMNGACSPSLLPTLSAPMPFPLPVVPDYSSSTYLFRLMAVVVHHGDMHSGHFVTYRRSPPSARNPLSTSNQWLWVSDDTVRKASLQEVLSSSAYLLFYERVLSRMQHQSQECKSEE
USP28 block: inhibitors of human USP28 deubiquitinase | purified USP28, Ub-rhodamine cleavage fluorescence, 30 min | inhibition, % at 25 µM | actives 3% (n = 47,000) | AID 1645857
* hit, by the source's call; i = inactive; . = no result shown. Cut-off read from the data, not from the text of the source: active = inhibition above about 30%; inactive = the rest.

SMILES | USP17 block | USP8 block | USP30 inh | USP28 block
CCN1CCCC1CNC(=O)c1ccc2c(c1)N(Cc1cccc(F)c1)C(=O)c1ccccc1S2 (configuration not stated) | -33.1 | -1.0 | -167.1 | -33.6
O=C(Cn1cc(S(=O)(=O)Cc2ccccc2)c2ccccc21)NCCC1=CCCCC1 | -12.6 | -5.7 | -55.2 | -5.9
O=C(/C=C/c1ccc(Br)cc1)NCCCn1ccnc1 | -0.1 | -3.9 | -13.7 | -1.9
Cn1c(O)c(C2=Nc3ccccc3SC(c3ccc(O)cc3)C2)c(=O)n(C)c1=O (configuration not stated) | -5.9 | -5.5 | -27.1 | -9.7
Cc1cc(C(=O)N2CCCCC2)c2c(=O)n(Cc3ccc4nonc4c3)c(=O)n(C)c2n1 | 33.7* | 43.4* | -19.9 | 7.9
O=C(Oc1cccc(NC2=NS(=O)(=O)c3ccccc32)c1)c1ccc(S(=O)(=O)N2CCCCC2)cc1 | 51.6* | 7.2 | . | .
COc1ccccc1CNC(=O)CCCn1c(=O)c2ccccc2n(CC(=O)N2CCN(c3ccccc3)CC2)c1=O | 57.3* | 1.2 | -1.7 | -6.3
COc1cccc(C2CC(=O)Nc3n[nH]c(C)c32)c1OCc1cccc(C)c1 (configuration not stated) | 9.3 | 12.9 | 9.6 | 9.8
Cn1ncc(-c2nc(-c3ccc(Cl)cc3)cs2)c1NC(=O)NC(=O)c1c(F)cccc1F | 52.9* | 5.3 | . | .
COc1ccc(-c2nn(-c3ccccc3)cc2C(=O)Nc2ccc(N3CCOCC3)cc2)cc1 | 18.5 | 60.6* | 9.6 | 0.0
Cc1ccc(S(=O)(=O)N2CCC(C(=O)OCC(=O)Nc3ccc(OC(F)(F)F)cc3)CC2)cc1C | 30.7* | 0.4 | 42.6* | 12.8
O=C(Cc1c(F)cccc1Cl)N1CCn2cnnc2C1 | 0.7 | 27.9 | 1.1 | 0.2
CC(C(=O)NCCc1cccc(Cl)c1)n1cncn1 (configuration not stated) | -6.6 | -2.0 | -18.6 | -8.8
COc1ccc(Cl)cc1NC(=O)C1[C@@H]2C(=O)N(Cc3ccc4c(c3)OCO4)C(=O)[C@@H]2[C@H]2c3ccccc3C=CN12 (some centres not stated) | 24.2 | 72.0* | -99.3 | 45.2*
COc1ccc(OC)c(/C=C(/C#N)c2nc(-c3ccc4c(c3)OCO4)cs2)c1 | -145.9 | -267.3 | i | -216.6
CC(c1nc2ccccc2c(=O)[nH]1)N1CCN(S(=O)(=O)c2ccc3c(c2)CCC3)CC1 (configuration not stated) | 2.3 | -7.5 | 3.1 | -2.6
Cc1cccn2cc(CNC(=O)c3c(F)cccc3Cl)nc12 | -2.5 | -4.0 | -0.1 | -4.0
CC(C)Cc1nc2sc3c(NC4CCCCC4)ncnc3c2c2c1CCC2 | -8.1 | -4.2 | -8.5 | -8.2
CCn1cc(CN2CCc3nc4cc(-c5ccoc5C)[nH]n4c(=O)c3C2)cn1 | -70.2 | -228.5 | -153.1 | -50.2
Cc1cnc(C(=O)N2CCc3nc(C(=O)NCc4ccccc4)sc3CC2)cn1 | 0.3 | -4.2 | 0.1 | 4.1
CN1CCC2(CN(c3ncccn3)CC23CCN(S(=O)(=O)c2ccccc2)CC3)C1=O (configuration not stated) | -4.6 | -55.6 | -4.0 | -0.4
Cc1c(C(C)OC(=O)c2ccc(F)cc2)sc2ncnn12 (configuration not stated) | 16.8 | 7.7 | 32.0* | 28.9
CC(=O)Nc1ccc(NC(=O)COC(=O)Cc2c[nH]c3ccccc23)cc1 | -1.9 | 1.0 | -10.5 | -3.0
CC(=O)N1CCCCCC1C1CCN(c2nn3cc(C)nc3s2)CC1 (configuration not stated) | -4.6 | 1.1 | -1.8 | 0.6
COc1ccc(Nc2nc(NCCc3ccccc3)nc3c2cnn3C)cc1 | 14.1 | -5.1 | -1.1 | -6.8
SMILES | USP17 block | USP8 block | USP30 inh | USP28 block
Nc1c(-c2ccc(Cl)cc2)cnc2nc(Sc3ncc(C(F)(F)F)cc3Cl)nn12 | 26.2 | 35.3* | 33.0* | 5.6
Cc1cc(-c2cc3nc4c(c(=O)n3[nH]2)CN(Cc2ccc(C)o2)CC4)no1 | 45.9* | -38.1 | 2.0 | 19.0
Cc1ccc2cc(NC(=O)c3ccco3)ccc2n1 | 5.5 | 15.4 | -0.6 | 16.1
O=C(Nc1cccc(-c2nc3ncccc3o2)c1)c1ccc([N+](=O)[O-])cc1 | 20.0 | 19.5 | 6.1 | 20.3
Cc1nc(N2CCOCC2)ncc1-c1cc(=O)[nH]c(Nc2nc(C)c3ccccc3n2)n1 | 12.2 | 14.5 | 18.1 | -1.3
c1ccc(CN2CCCn3c(nc4ccccc43)C2)nc1 | 0.2 | -0.6 | 1.7 | -9.6
Cc1[nH]c2ccccc2c1C(=O)CN1CCCCC1CCO (configuration not stated) | -7.0 | 14.8 | -33.8 | -0.1
CC(=O)c1ccc(N2CCN(C(=O)c3cc(Cl)c4c(c3)OCCO4)CC2)cc1 | 64.0* | -2.0 | 34.0* | 24.8
O=C(CSc1ncccc1C(=O)Nc1ccnn1C1CCCC1)Nc1ccc2c(c1)OCO2 | -1.4 | 7.6 | -129.9 | -28.8
Cc1c(C)n(-c2ccccc2)c2ncn(CC(=O)NC(C)c3ccccc3)c(=O)c12 (configuration not stated) | . | 20.4 | 74.6* | 15.3
Cn1c(SCC(=O)Nc2ccccc2Br)nnc1-c1ccccn1 | 9.2 | 2.7 | 13.9 | 8.5
O=C(CN1CCC2(CC1)N=C(c1ccc(F)cc1)C(=O)N2)Nc1ccc(F)c(F)c1 | 0.7 | 6.1 | 43.6* | 11.7
C[C@@H]1/C=C/CC/C=C/C(=O)[C@H](C)[C@@H]2CC[C@@H](C)[C@@](O)(O2)C(=O)C(=O)N2CCCC[C@H]2C(=O)O[C@H]([C@H](C)C[C@@H]2CC[C@@H](O)[C@H](O)[C@H]2O)CC1 | 28.8 | 7.3 | 10.7 | 3.2
COc1ccc(S(=O)(=O)c2c[nH]c3ccc(C)cc3c2=O)cc1Cl | 37.2* | -6.9 | 14.6 | 23.5
Cc1scc2nc(C(=O)N3CCCC3)nc(N3CCOCC3)c12 | -28.3 | -98.4 | -72.9 | -16.9
CC(C)n1cc2cc(C(=O)NC3CCN(Cc4ccccc4)CC3)sc2c1 | -3.1 | 50.7* | -94.2 | -37.2
CCOC(=O)c1sc2ccccc2c1S(=O)(=O)Nc1ccccc1F | 5.7 | 24.7 | -2.8 | 8.4
O=C(Cn1cc(SCc2ccccc2Cl)c2ccccc21)N1CCCC1 | 32.0* | -12.4 | 13.6 | 22.5
Cc1ccc(CN2CCCn3nc(C(=O)NCc4ccccc4F)cc3C2=O)cc1 | 11.7 | 4.3 | 9.4 | 13.1
O=C(COc1ccc(Cl)cc1)NCc1nnc(SCC(=O)N2CCN(c3ccccc3)CC2)o1 | 40.6* | 15.0 | 38.5* | 5.3
O=C(Nc1ccc2c(c1)OCO2)C(Cc1cc(Cl)cc2c1OCOC2)C(=O)c1ccccc1 (configuration not stated) | 0.4 | 9.2 | 1.5 | -4.1
Cc1noc(-c2cccn(Cc3cccc(C(F)(F)F)c3)c2=O)n1 | 13.0 | 24.0 | 13.8 | 76.4*
COc1ccc(OCCn2c(C3CC(=O)N(c4cccc(C)c4)C3)nc3ccccc32)cc1 (configuration not stated) | 76.1* | 11.0 | 34.0* | 7.2
Cc1cccc(/C=C(\C(=O)C(=O)O)c2ccc3ccccc3n2)c1 | -64.6 | -15.0 | i | -206.1
COc1ccc(S(=O)(=O)c2c(C)c(C)n(C(C)C)c2NC(=O)c2ccccc2F)cc1 | 30.8* | -32.3 | -13.1 | 0.3
Cc1cc(C)n(-c2ccnc(N3CCC(C(=O)N4CCN(c5ccccn5)CC4)CC3)n2)n1 | -3.8 | 4.9 | 5.5 | 30.4*
CC(=O)NC(Cc1ccccc1C)C(=O)NC1CCN(c2nnnn2-c2ccccc2)CC1 (configuration not stated) | 3.0 | 1.2 | 8.1 | 0.0
CCOc1ccc(NC(=O)CSCc2nc(-c3ccc(OC)c(OC)c3)no2)cc1 | 47.0* | 34.3* | -13.6 | 20.1
